Source: PubChem BioAssay (EPA / NIEHS)
Active and inactive are the calls of the source. The calls were made as follows: active = hit-call score of the fitted dose curve at least 0.9, where 1 is the maximum; inactive = score below 0.9.

What was measured:
[1] = ATG_M_32_CIS: Attagene CIS-FACTORIAL HepG2 Assay for M32 Transcription Factor (Internal Marker) (AID 2282949); details: HepG2 Attagene cis-factorial M32 reporter, mRNA; actives raise or lower the signal;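 also: background control marker of the multiplexed CIS panel rather than a real target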
Method in brief: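 Using DMSO as baseline, bidirectional curve fits were applied to reporter mRNA signals. These came from transiently transfected HepG2 cells exposed for 24 h, with RNA analysed by RT-PCR, FAM primer extension, HpaI digestion and CE.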

[2] = ATG_M_06_CIS: Attagene CIS-FACTORIAL HepG2 Assay for M06 Transcription Factor (Internal Marker) (AID 2282950); details: HepG2 Attagene CIS-FACTORIAL M06 internal marker reporter; actives raise or lower the signal
Method in brief: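 Fluorescence-labelled RT-PCR products from cis-promoter reporter units, cut with HpaI and resolved by capillary electrophoresis, give the signal. Cells are human HepG2, dosed for 24 h. Serves as background control, fitted relative to DMSO.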

[3] = target: Hypoxia-inducible factor 1-alpha (Homo sapiens) (UniProt Q16665); assay: ATG_HIF1a_CIS: Attagene CIS-FACTORIAL HepG2 Assay for human Hypoxia Inducible Factor 1 (HIF1A) (AID 2282951); details: HepG2 Attagene cis-factorial HIF1a reporter transcription; actives raise or lower the signal
Method in brief: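 Measures endogenous transcription-factor activity through cis-regulated reporter mRNA in HepG2. Cells dosed 24 h; transcripts quantified by RT-PCR with 6-FAM-labelled products separated by capillary electrophoresis; DMSO serves as negative control.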

[4] = target: Hepatocyte nuclear factor 6 (Homo sapiens) (UniProt Q9UBC0); assay: ATG_HNF6_CIS: Attagene CIS-FACTORIAL HepG2 Assay for human Hepatocyte Nuclear Factor 6 (HNF6) (AID 2282952); details: HepG2 Attagene cis-factorial HNF6 reporter transcription; actives raise or lower the signal
Method in brief: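 Endogenous transcription factor activity in human HepG2 liver cells was captured through cis-regulated reporter constructs. After 24 h treatment, reporter mRNA was measured by RT-PCR with capillary electrophoresis, and activity was fitted in both directions relative to DMSO.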

[5] = target: Heat shock factor protein 1 (Homo sapiens) (UniProt Q00613); assay: ATG_HSE_CIS: Attagene CIS-FACTORIAL HepG2 Assay for human Heat Shock Transcription Factor 1 (HSE) (AID 2282953); details: HepG2 HSE cis-reporter, Attagene RNA transcription; actives raise or lower the signal
Method in brief: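 After a 24 h incubation with test chemical, transfected HepG2 cells were harvested for RNA; reporter transcripts were measured by RT-PCR and capillary electrophoresis. Values reflect gain or loss of signal relative to DMSO.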

[6] = ATG_MRE_CIS: Attagene CIS-FACTORIAL HepG2 Assay for human Metal Responsive Element (MRE) (AID 2282954); details: HepG2 MRE cis-reporter transcription, Attagene multiplex; actives raise or lower the signal
Method in brief: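 Multiplexed cis-reporter assay in human HepG2 liver cells, 24 h incubation with test chemical. Reporter transcripts measured by RT-PCR and capillary electrophoresis; values from bidirectional curve fitting versus DMSO.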

[7] = ATG_PBREM_CIS: Attagene CIS-FACTORIAL HepG2 Assay for human Phenobarbital-responsive Enhancer Module (PBREM) (AID 2282955); details: HepG2 PBREM cis-reporter, Attagene multiplexed transcription; actives raise or lower the signal
Method in brief: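 Fluorescence of labelled reporter cDNA fragments, resolved by capillary electrophoresis, gives mRNA induction in transfected HepG2 cells treated for 24 h; DMSO serves as negative control and baseline.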

[8] = target: Paired box protein Pax-6 (Homo sapiens) (UniProt P26367); assay: ATG_Pax6_CIS: Attagene CIS-FACTORIAL HepG2 Assay for human Paired Box 6 (PAX6) (AID 2282956); details: HepG2 CIS-FACTORIAL PAX6 reporter transcription, RNA readout; actives raise or lower the signal
Method in brief: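 DMSO-referenced bidirectional fits of reporter mRNA fluorescence; HepG2 with transient cis-promoter MRTUs, 24 h post-dose, RT-PCR plus capillary electrophoresis detection.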

[9] = ATG_PXRE_CIS: Attagene CIS-FACTORIAL HepG2 Assay for human Pregnane X Receptor Element (PXRE) (AID 2282957); details: HepG2 Attagene CIS-FACTORIAL PXRE reporter, mRNA; actives raise or lower the signal
Method in brief: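 Endogenous transcription factor activity in HepG2 was gauged through induction of reporter mRNA driven by a cis-regulating promoter element, sampled 24 h post-treatment. Activity was fitted in both directions against DMSO negative control.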

[10] = ATG_RORE_CIS: Attagene CIS-FACTORIAL HepG2 Assay for human RAR-related Orphan Receptor Element (RORE) (AID 2282959); details: HepG2 Attagene cis-factorial RORE reporter, mRNA; actives raise or lower the signal
Method in brief: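 Cells were HepG2 carrying transfected cis-regulated reporter constructs, dosed for 24 hours. Total RNA was reverse-transcribed and reporter cDNA amplified, fluorescently labeled and sized by capillary electrophoresis. Activity was fitted bidirectionally relative to DMSO.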

[11] = ATG_Sox_CIS: Attagene CIS-FACTORIAL HepG2 Assay for human SRY-box transcription factor (SOX) (AID 2282960); details: HepG2 Attagene cis-factorial SOX reporter, mRNA; actives raise or lower the signal
Method in brief: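 Transient MRTU transfection of HepG2; 24 h compound incubation; TriZol RNA, oligo(dT) RT, PCR, 6-FAM primer extension, HpaI cut, CE. Bidirectional fit, DMSO = baseline.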

[12] = target: Transcription factor Sp1 (Homo sapiens) (UniProt P08047); assay: ATG_Sp1_CIS: Attagene CIS-FACTORIAL HepG2 Assay for human Specificity Protein 1 (Sp1) (AID 2282961); details: HepG2 Sp1 cis-reporter transcription, actives raise or lower the signal
Method in brief: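 Endogenous Sp1 activity was gauged in human liver HepG2 cells bearing transfected reporter units under a cis-regulating promoter. After 24 h dosing, reporter mRNA was quantified by RT-PCR with capillary electrophoresis, and activity fitted bidirectionally versus DMSO.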

[13] = target: Signal transducer and activator of transcription 3 (Homo sapiens) (UniProt P40763); assay: ATG_STAT3_CIS: Attagene CIS-FACTORIAL HepG2 Assay for human Signal Transducer and Activator of Transcription 3 (STAT3) (AID 2282963); details: HepG2, Attagene cis-factorial STAT3 reporter transcription; actives raise or lower the signal
Method in brief: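 Cis-factorial format: endogenous transcription factors in HepG2 drive transfected reporter units. After 24 h treatment, reporter RNA was reverse-transcribed, amplified, FAM-labelled and HpaI-digested before CE analysis; activity scored in both directions against DMSO.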

[14] = ATG_TA_CIS: Attagene CIS-FACTORIAL HepG2 Assay for human TA Basal Promoter (AID 2282964); details: HepG2 Attagene CIS-factorial TA basal promoter reporter; actives raise or lower the signal
Method in brief: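 Multiplexed mRNA reporter assay, HepG2, 24 h. Reporter cDNA amplified, 6-FAM primer-extended, HpaI-cut, CE-sized; DMSO = negative control and baseline.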

[15] = ATG_TCF_b_cat_CIS: Attagene CIS-FACTORIAL HepG2 Assay for human T-Cell-Factor with beta-catenin (TCF/b-cat) (AID 2282965); details: HepG2 TCF/beta-catenin cis-reporter transcription, actives raise or lower the signal
Method in brief: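 Endogenous TCF/LEF activity read as reporter transcript level via RT-PCR and capillary electrophoresis fluorescence in transfected HepG2, 24 h exposure; gain or loss of signal fitted against DMSO controls.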

[16] = ATG_TAL_CIS: Attagene CIS-FACTORIAL HepG2 Assay for human TAL Basal Promoter (AID 2282966); details: HepG2 Attagene cis-factorial TAL promoter reporter; actives raise or lower the signal;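 also: background control endpoint measuring basal TAL promoter reporter mRNA not a specific factor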
Method in brief: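 Endogenous transcription-factor activity is sensed in HepG2 cells through transfected cis-promoter reporter constructs. After 24 h dosing, reporter transcripts are quantified by RT-PCR and capillary electrophoresis. Gain or loss of signal is fitted relative to DMSO.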

[17] = ATG_TGFb_CIS: Attagene CIS-FACTORIAL HepG2 Assay for human Transforming Growth Factor (TGF) (AID 2282967); details: HepG2 Attagene CIS TGFb reporter, mRNA transcription; actives raise or lower the signal
Method in brief: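 Transcript-level reporter readout: HepG2 transfectants, 24 h exposure, RNA to cDNA, reporter-specific PCR, fluorescent primer extension, capillary sizing against ROX standards. Gain- or loss-of-signal relative to DMSO.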

[18] = ATG_VDRE_CIS: Attagene CIS-FACTORIAL HepG2 Assay for human Vitamin D Receptor Element (VDRE) (AID 2282968); details: HepG2 VDRE cis-reporter transcription, actives raise or lower the signal
Method in brief: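 Measures endogenous factor activity through cis-element-driven reporter transcripts in transiently transfected HepG2. Cells are treated 24 h; reporter mRNA is quantified by RT-PCR and capillary electrophoresis; fitting is bidirectional.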

[19] = ATG_PPRE_CIS: Attagene CIS-FACTORIAL HepG2 Assay for human Peroxisome Proliferator-activated Response Element (PPRE) (AID 2282958); details: HepG2 PPRE cis-element reporter, Attagene transcription factor profiling; actives raise or lower the signal
Method in brief: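 Cells are first transfected transiently with the multiplexed reporter library, then dosed for 24 h. Total RNA is reverse-transcribed, amplified, fluorescently end-labeled and HpaI-cut before capillary electrophoresis; activity is fitted bidirectionally against DMSO controls.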

[20] = ATG_SREBP_CIS: Attagene CIS-FACTORIAL HepG2 Assay for human Sterol Regulatory Element Binding (SREBP) (AID 2282962); details: HepG2 Attagene cis-factorial SREBP reporter, mRNA; actives raise or lower the signal
Method in brief: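 In this cis-format assay, HepG2 liver cells express reporters controlled by promoter elements responsive to native transcription factors. Exposure lasts 24 h; reporter mRNA fluorescence from capillary electrophoresis gives the signal, fitted bidirectionally against DMSO.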

Measured: AC50

Chain of Hypoxia-inducible factor 1-alpha (Homo sapiens) (Q16665 whole entry, looked up): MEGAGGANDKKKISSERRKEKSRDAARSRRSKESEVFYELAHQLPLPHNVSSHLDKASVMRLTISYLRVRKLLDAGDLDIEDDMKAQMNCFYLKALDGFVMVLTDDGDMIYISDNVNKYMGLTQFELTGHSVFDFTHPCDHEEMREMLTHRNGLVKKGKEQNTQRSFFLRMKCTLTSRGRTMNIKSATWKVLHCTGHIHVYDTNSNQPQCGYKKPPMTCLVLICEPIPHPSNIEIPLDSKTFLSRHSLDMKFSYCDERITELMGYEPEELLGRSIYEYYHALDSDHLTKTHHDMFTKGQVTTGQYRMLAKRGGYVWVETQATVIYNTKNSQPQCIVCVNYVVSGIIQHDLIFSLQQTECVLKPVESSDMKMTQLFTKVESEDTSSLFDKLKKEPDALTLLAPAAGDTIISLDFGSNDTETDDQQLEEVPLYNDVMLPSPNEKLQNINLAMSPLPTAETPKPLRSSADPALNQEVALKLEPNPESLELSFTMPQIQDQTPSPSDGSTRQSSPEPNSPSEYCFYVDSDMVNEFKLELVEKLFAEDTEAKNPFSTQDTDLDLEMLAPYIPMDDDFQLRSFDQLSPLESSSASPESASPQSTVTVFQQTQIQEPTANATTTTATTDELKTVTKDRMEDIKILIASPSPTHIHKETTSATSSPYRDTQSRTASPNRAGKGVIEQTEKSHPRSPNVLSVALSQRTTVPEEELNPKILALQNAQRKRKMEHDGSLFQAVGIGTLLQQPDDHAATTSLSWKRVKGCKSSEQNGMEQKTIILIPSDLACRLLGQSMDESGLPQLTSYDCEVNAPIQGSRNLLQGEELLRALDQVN
Chain of Heat shock factor protein 1 (Homo sapiens) (Q00613 whole entry, looked up): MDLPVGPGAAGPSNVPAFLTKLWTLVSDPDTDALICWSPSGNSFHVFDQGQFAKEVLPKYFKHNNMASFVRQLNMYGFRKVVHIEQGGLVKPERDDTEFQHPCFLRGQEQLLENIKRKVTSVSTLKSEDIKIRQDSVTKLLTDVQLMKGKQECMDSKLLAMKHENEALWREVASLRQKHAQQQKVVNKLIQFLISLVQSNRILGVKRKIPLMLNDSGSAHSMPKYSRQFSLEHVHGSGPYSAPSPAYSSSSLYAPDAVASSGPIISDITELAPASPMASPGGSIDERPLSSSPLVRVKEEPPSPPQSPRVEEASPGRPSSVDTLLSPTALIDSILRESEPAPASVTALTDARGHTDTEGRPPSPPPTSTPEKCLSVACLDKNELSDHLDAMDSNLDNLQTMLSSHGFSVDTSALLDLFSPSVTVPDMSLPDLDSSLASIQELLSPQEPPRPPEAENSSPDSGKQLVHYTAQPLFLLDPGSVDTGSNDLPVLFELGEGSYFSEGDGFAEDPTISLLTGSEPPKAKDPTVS
Chain of Signal transducer and activator of transcription 3 (Homo sapiens) (P40763 whole entry, looked up): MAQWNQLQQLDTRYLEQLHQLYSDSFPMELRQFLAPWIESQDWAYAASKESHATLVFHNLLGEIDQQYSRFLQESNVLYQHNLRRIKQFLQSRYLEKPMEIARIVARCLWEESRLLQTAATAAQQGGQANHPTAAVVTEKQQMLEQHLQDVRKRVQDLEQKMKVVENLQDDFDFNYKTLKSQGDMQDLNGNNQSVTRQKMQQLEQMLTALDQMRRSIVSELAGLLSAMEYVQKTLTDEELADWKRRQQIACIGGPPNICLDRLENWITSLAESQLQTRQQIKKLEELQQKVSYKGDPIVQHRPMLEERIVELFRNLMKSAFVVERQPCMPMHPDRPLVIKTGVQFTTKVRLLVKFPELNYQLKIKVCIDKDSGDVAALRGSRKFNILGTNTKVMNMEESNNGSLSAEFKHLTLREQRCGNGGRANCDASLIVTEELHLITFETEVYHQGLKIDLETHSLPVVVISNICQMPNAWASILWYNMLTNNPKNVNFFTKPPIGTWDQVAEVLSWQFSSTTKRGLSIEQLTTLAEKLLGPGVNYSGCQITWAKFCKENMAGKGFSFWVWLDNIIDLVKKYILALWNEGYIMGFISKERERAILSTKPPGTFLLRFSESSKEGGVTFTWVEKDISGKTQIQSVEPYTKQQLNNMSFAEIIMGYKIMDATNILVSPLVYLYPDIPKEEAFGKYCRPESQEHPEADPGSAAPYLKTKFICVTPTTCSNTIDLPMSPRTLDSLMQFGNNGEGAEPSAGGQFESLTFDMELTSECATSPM
Chain of Hepatocyte nuclear factor 6 (Homo sapiens) (Q9UBC0 whole entry, looked up): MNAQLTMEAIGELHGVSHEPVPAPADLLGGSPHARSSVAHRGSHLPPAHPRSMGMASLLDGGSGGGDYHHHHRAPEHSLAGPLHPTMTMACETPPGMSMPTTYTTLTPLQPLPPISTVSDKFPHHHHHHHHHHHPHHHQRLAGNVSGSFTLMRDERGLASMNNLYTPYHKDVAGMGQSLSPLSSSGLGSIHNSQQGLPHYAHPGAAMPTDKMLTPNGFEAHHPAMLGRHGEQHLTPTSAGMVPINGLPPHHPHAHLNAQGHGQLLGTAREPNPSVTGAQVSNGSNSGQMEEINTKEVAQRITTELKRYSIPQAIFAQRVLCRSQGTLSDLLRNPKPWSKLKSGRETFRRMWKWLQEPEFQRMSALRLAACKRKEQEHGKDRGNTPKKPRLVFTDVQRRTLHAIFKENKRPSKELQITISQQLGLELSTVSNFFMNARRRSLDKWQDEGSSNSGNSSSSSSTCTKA
Chain of Transcription factor Sp1 (Homo sapiens) (P08047 whole entry, looked up): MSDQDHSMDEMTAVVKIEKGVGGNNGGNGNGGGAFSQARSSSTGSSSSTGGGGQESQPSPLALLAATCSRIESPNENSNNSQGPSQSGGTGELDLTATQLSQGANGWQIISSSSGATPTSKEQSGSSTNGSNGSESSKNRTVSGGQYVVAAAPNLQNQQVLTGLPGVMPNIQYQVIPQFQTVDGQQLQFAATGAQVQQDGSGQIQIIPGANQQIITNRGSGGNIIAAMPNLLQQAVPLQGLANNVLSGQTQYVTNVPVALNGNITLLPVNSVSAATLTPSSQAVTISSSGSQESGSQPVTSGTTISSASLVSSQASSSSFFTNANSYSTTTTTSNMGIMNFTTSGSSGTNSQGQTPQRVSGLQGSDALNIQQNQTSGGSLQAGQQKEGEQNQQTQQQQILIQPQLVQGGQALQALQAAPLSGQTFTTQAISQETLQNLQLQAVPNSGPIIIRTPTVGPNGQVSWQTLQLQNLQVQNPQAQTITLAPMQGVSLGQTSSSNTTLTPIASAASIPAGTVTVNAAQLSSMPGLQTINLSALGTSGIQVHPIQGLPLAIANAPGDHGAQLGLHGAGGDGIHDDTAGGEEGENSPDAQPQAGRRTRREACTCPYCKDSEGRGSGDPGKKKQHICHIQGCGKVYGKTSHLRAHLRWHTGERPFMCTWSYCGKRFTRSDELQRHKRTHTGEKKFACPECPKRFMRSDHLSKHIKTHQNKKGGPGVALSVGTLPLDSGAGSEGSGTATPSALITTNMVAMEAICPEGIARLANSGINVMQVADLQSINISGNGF
Chain of Paired box protein Pax-6 (Homo sapiens) (P26367 whole entry, looked up): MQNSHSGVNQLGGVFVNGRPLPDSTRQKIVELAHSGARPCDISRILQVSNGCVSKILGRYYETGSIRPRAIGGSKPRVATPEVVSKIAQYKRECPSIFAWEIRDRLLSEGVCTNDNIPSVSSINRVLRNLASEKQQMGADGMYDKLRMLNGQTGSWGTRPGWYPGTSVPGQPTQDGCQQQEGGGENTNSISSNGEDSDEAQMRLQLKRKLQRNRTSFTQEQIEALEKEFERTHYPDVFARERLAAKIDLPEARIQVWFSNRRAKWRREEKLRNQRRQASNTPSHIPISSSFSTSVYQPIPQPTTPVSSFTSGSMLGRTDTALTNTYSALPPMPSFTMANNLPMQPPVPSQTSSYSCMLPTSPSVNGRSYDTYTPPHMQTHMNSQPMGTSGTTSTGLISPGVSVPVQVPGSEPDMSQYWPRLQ

O=C(NCc1ncc(C(F)(F)F)cc1Cl)c1c(Cl)cccc1Cl
inactive: [1] | [2] | [3] | [4] | [5] | [6] | [7] | [8] | [10] | [11] | [12] | [13] | [14] | [15] | [16] | [17] | [18]
active: [9] 0.799 µM

CC(O)COc1ccccc1 (stereo unspecified)
inactive: [1] | [2] | [3] | [4] | [5] | [6] | [7] | [8] | [19] | [10] | [11] | [12] | [20] | [13] | [14] | [15] | [16] | [17] | [18]

Oc1c(Cl)ccc(Cl)c1Cl
inactive: [1] | [2] | [3] | [4] | [5] | [6] | [7] | [8] | [10] | [11] | [12] | [20] | [13] | [14] | [15] | [18]
active: [9] 49.8 µM

CC(C)(c1ccc(Oc2ccc(N)cc2)cc1)c1ccc(Oc2ccc(N)cc2)cc1
active: [6] 2.77 µM | [18] 3.6 µM
inactive: [1] | [2] | [3] | [4] | [5] | [7] | [8] | [10] | [11] | [12] | [13] | [14] | [15] | [16] | [17]

CCOC=O
inactive: [1] | [2] | [3] | [4] | [5] | [6] | [7] | [8] | [9] | [11] | [12] | [20] | [13] | [14] | [15] | [16] | [17] | [18]

CC(=O)Nc1ccc(S(N)(=O)=O)cc1
inactive: [1] | [2] | [3] | [4] | [5] | [6] | [7] | [9] | [19] | [10] | [11] | [12] | [20] | [13] | [14] | [15] | [16] | [17] | [18]

CCc1ccccc1O
inactive: [1] | [2] | [3] | [4] | [5] | [6] | [7] | [8] | [11] | [12] | [20] | [13] | [14] | [15] | [16] | [17]
active: [9] 10.8 µM | [18] 27.9 µM
